Screens as filed in PubChem BioAssay.
Most compounds without a hit are left out; they make up all but 12% or so of the library.
BAZ2B inh: BAZ2B (human) inhibition. Q9UIF8. AlphaScreen BAZ2B-H3K14Ac peptide displacement. Potency, µM (titrated, usually from 114 µM), hits mostly inhibitors. 360,000 tested, 4.4% active; further: nearly all actives have a fitted effect of over 60% in size
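BAZ2B (50 nM) with biotin-H3(5-23)K14Ac peptide (50 nM) in PBS pH 7.4, 0.01% Tween-20, preformed 30 min, then compound 30 min at room temperature; top concentration 110uM. AlphaScreen streptavidin donor/nickel chelate acceptor beads (10 ug/mL final), 20 min dark, signal read.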
Sfp PPTase inh: Sfp phosphopantetheinyl transferase inhibition | Potency, µM, hits mostly inhibitors | Biochemical Sfp PPTase activity, qHTS | AID 1490 | 310,000 tested, 3.5% active;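 further: the enzyme is Sfp with the accession as filed and its product quenches rhodamine fluorescence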
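Compounds were incubated with enzyme (final 15 nM) for 15 min at room temperature before substrate addition started the reaction. Fluorescence at 525 nm excitation, 598 nm emission was recorded immediately and after 30 minutes.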
HP1b binding inh: HP1-beta chromodomain-methylated histone interaction inhibition; AlphaScreen HP1-beta / biotin-H3K9me3 peptide binding; Potency, µM (top dose mostly 114 µM), usual class: inhibitors; 390,000 tested, 0.56% active; further: nearly all actives have a fitted effect of over 70% in size
Target sequence (P83916 whole entry, looked up): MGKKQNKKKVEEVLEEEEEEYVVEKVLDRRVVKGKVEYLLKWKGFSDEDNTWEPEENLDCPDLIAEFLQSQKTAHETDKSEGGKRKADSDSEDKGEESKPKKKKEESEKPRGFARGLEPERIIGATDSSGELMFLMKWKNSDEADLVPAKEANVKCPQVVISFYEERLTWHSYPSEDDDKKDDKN
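Compound inhibition of the preformed complex between 50 nM HP1-beta and 50 nM biotinylated H3K9me3 peptide was read by AlphaScreen. Buffer was PBS pH 7.4 with 0.01% Tween-20. Incubations ran 30 min at room temperature, with 10 ug/mL donor/acceptor beads.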
JMJD2A Tudor: JMJD2A Tudor domain (human) inhibition; Potency, µM (doses to about 114 µM), actives largely listed as inhibitors; 390,000 tested, 4.4% active; AlphaScreen JMJD2A-Tudor / H3K4me3 peptide binding; O75164; further: nearly all actives have a fitted effect of over 50% in size
L3MBTL1 inh: blocks human L3MBTL1. AlphaScreen L3MBTL1–H3K9me1 peptide binding. Q9Y468. Potency, µM (top dose mostly 57.1 µM), actives largely listed as inhibitors. 230,000 tested, 0.66% active; further: nearly all actives have a fitted effect of over 60% in size
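L3MBTL1 (50 nM) pre-complexed 30 min with biotinylated H3(1-15)K9me1 peptide (75 nM), then compounds added for 30 min at room temperature; AlphaScreen streptavidin donor/nickel chelate acceptor beads (10 ug/mL final) read after 30 min dark incubation.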
G9a inh: G9a (human) methyltransferase inhibition; 350,000 tested, 8.8% active; Q96KQ7; G9a H3K9 monomethylation, AlphaScreen, 2 h; Potency, µM (doses to about 102 µM), hits mostly inhibitors; AID 504332; further: nearly all actives have a fitted effect of over 75% in size
Target sequence (Q96KQ7 913-1193 limits assumed): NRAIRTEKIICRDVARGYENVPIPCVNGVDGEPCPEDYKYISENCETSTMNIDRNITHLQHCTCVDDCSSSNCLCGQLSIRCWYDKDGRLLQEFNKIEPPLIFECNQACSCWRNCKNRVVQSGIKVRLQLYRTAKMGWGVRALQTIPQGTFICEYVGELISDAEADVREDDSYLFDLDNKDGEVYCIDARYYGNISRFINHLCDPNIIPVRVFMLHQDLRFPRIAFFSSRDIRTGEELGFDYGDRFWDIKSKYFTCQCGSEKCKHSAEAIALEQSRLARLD
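Compounds were preincubated with 20 nM G9a for 15 min, after which biotinylated H3K9 peptide (500 nM) and SAM (20 uM) started a 2 h room-temperature reaction. Monomethylated product was quantified by antibody-based AlphaScreen chemiluminescence.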
Large screens that a line does not name were inactive; ! = repeats disagree. The call rests on the fitted dose curve; in most records, active means well fitted curve in the direction sought with a large enough effect; inconclusive means small, poorly fitted or top-dose-only effect, or another doubt; inactive means no such curve, though single readings can be large; an effect the other way counts as inactive or inconclusive.

CC(=O)Nc1ccc(N/C=C/C(=O)c2ccco2)cc1	BAZ2B inh inconclusive, G9a inh inconclusive
CCOC(=O)C1=C(CS(=O)(=O)c2c(C)cc(C)cc2C)NC(=O)NC1c1cccc(OC)c1 (stereo not drawn)	none (no result: Sfp PPTase inh, L3MBTL1 inh)
COc1cccc(CNC(=O)c2oc3ccc4c(c3c2C)C(=O)CC(C)(C)O4)c1OC	none (no result: Sfp PPTase inh, L3MBTL1 inh)
CCC1C(C#N)=C(SCC(N)=O)NC2=C1C(=O)CC(C)(C)C2 (stereo not drawn)	JMJD2A Tudor 71µM, G9a inh 40µM
COc1ccc(-c2cc(C(=O)N3CCN(c4ncccn4)CC3)c3ccccc3n2)cc1	none (no result: Sfp PPTase inh)
COc1ccccc1CNC(=O)CC(C)C	HP1b binding inh inconclusive, JMJD2A Tudor 28µM
Cc1c(C)n(Cc2ccccc2)c2ccc(C(=O)N3CCN(c4ccccc4)CC3)cc12	BAZ2B inh inconclusive, HP1b binding inh inconclusive, JMJD2A Tudor 14.1µM, G9a inh inconclusive (no result: Sfp PPTase inh, L3MBTL1 inh)
c1ccc2c(c1)NCC1CCCN21 (stereo not drawn)	BAZ2B inh 45µM, HP1b binding inh inconclusive, JMJD2A Tudor 50µM, G9a inh 2.2µM (no result: L3MBTL1 inh)
Cc1ccc(S(=O)(=O)N2CCCC2)cc1[N+](=O)[O-]	none
Cc1ccccc1OCCCC(=O)Nc1ccc2c(c1)OCO2	G9a inh 20µM
O=C(O)c1ccc(Cl)c(S(=O)(=O)NC(Cc2c[nH]c3ccccc23)C(=O)O)c1 (stereo not drawn)	G9a inh inconclusive (no result: L3MBTL1 inh)
CC1(C(=O)CSc2nc3ccccc3[nH]2)CCC(=O)O1 (stereo not drawn)	G9a inh inconclusive
CCCc1nn2c(=O)cc(COC(=O)c3cccc(NC(=O)c4cccs4)c3)nc2s1	none (no result: Sfp PPTase inh, L3MBTL1 inh)
O=C(O)CCSc1nc2ccccc2s1	G9a inh inconclusive (no result: L3MBTL1 inh)
O=C(O)Cc1ccc(-n2cccc2)cc1	BAZ2B inh 8.91µM, HP1b binding inh 25.1µM, JMJD2A Tudor 39.8µM, G9a inh 20µM (no result: L3MBTL1 inh)
Cc1noc(NS(=O)(=O)c2ccc(N/C=C\C(=O)c3ccccc3)cc2)c1C	G9a inh 50µM
COc1ccc(C(c2nnnn2CC2CCCO2)N2CCN(c3ccc(F)cc3)CC2)cc1 (stereo not drawn)	BAZ2B inh 56µM (no result: L3MBTL1 inh)
COc1ccccc1-n1c(-c2ccccc2)c[nH]c1=S	BAZ2B inh inconclusive, Sfp PPTase inh 10µM, JMJD2A Tudor inconclusive, G9a inh 0.891µM
Cc1ccc(CNC(=O)C2CCCN(c3ncnc4onc(-c5ccc(F)cc5)c34)C2)cc1 (stereo not drawn)	none (no result: Sfp PPTase inh, L3MBTL1 inh)
COc1cc([N+](=O)[O-])ccc1NC(=O)NNC(=O)CCc1ccccc1	none (no result: L3MBTL1 inh)
CC(C)=NNc1ncnc2nc[nH]c12	JMJD2A Tudor 25.1µM (no result: BAZ2B inh, Sfp PPTase inh, L3MBTL1 inh, G9a inh)
CC1CCN(C(=S)NC(=O)c2ccc(F)cc2)CC1	none (no result: BAZ2B inh, Sfp PPTase inh, G9a inh)
O=C(Cc1ccccc1F)Nc1cccc2cccnc12	none
Cc1cc(C)c(S(=O)(=O)/N=C2/C=C(SCC(=O)O)C(=O)c3ccccc32)cc1C	BAZ2B inh 35.5µM, Sfp PPTase inh 22.4µM, HP1b binding inh 35.5µM, JMJD2A Tudor 25.1µM, G9a inh 5.62µM (no result: L3MBTL1 inh)
Cc1cccc(NC(=S)NNC(=O)Cc2ccccc2)c1	G9a inh 16µM
O=C(Cc1ccccc1)Nc1nnc(-c2ccco2)o1	BAZ2B inh 28.2µM, JMJD2A Tudor 44.7µM
CCCCOc1ccc(NC(=O)Nc2nnc(C)s2)cc1	G9a inh 79µM
CCOC(=O)c1[nH]c(C)c(CCC(=O)N2CCN(c3cc(Cl)ccc3C)CC2)c1C	BAZ2B inh inconclusive, JMJD2A Tudor inconclusive (no result: Sfp PPTase inh, L3MBTL1 inh)
COc1ccc(C(=O)NC(=S)N2CCCC2)cc1	none (no result: L3MBTL1 inh, G9a inh)
COc1ccc(C2c3c(ncn(CCCO)c3=N)Oc3ccc4ccccc4c32)cc1OC (stereo not drawn)	BAZ2B inh inconclusive, G9a inh inconclusive
CCN(Cc1ccccc1)C(=O)c1c(C)oc2ncn(C)c(=O)c12	none (no result: Sfp PPTase inh, L3MBTL1 inh)
CN(C)CCCNS(=O)(=O)c1ccc(NC2CCCCCC2)c([N+](=O)[O-])c1	BAZ2B inh inconclusive, JMJD2A Tudor inconclusive, G9a inh 70.8µM (no result: L3MBTL1 inh)
C=CCn1c(SCC(=O)NCCCC(=O)OCC)nc2scc(-c3ccco3)c2c1=O	Sfp PPTase inh 17.8µM, G9a inh inconclusive
